From PubChem BioAssay
Several values for one entry are separate records, joined by “and”; a condition that tells them apart may be missing. Equal values may be shown once. Activity calls are given as the source filed them. Unless noted, no rule for the calls is given here.

How the values were obtained:
[1] = tested on: Wnt5a (protein binding on small-molecule microarray); test: small molecules binding Wnt5a protein – biophysical, small-molecule microarray, 635/667 nm fluorescence, primary screen (AID 1142); settings: 635 nm fluorescence, higher = more signal;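 also: fluorescence read at 667 nm with signal to noise per printed feature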
[2] = ATP-based viability of Huh7 replicon cells – cell-based, CellTiter-Glo luminescence, basal, 48 h, cytotoxicity control for HCV replication inhibitor project, primary screen (AID 1143); settings: higher = more signal, called active from +8 up or from −8 down;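 also: Huh7 hepatoma cells carrying a hepatitis C replication reporter with no stimulus; test concentration not given here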
[3] = Pseudomonas biofilm growth suppression – PAO1 strain, BacTiter-Glo luminescence, LB-PBS, primary screen (AID 1144); settings: P. aeruginosa PAO1 biofilm, 12 h, higher = more signal
[4] = basal CRE-LacZ reporter activity in PC12 – cell-based, unstimulated, primary screen (AID 1145); settings: no forskolin, luminescence, 4.5 h, higher = more signal, called active from +8 up or from −8 down
[5] = forskolin-driven CRE-LacZ activity in PC12 – cell-based, CRE-LacZ reporter, forskolin-stimulated, primary screen (AID 1146); settings: luminescence, 4.5 h, higher = more signal, called active from +8 up or from −8 down;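 also: PC12 cells with 6xCRE LacZ reporter stimulated by forskolin 10 µM; beta-galactosidase reporter signal reflecting CREB driven transcription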
[6] = biological target: Streptavidin (Streptomyces avidinii) (UniProt P22629); test: compounds binding control protein streptavidin – biophysical, small-molecule microarray, 635/667 nm fluorescence, artefact control for SMM compound annotation, primary screen (AID 1147); settings: higher = more signal;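 also: signal reflects streptavidin binding to arrayed compounds as a control protein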
[7] = probe aInhba binding on compound microarray – biochemical, small-molecule microarray, 635/667 nm fluorescence, primary screen (AID 1148); settings: higher = more signal;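 also: score merges 667nm spot fluorescence with signal-to-noise for antibody binding to printed compounds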
Torsin-1A (Homo sapiens) [8] = biological target: Torsin-1A (Homo sapiens) (UniProt O14656); test: TOR1A wild-type binding on microarray – cell lysate, small-molecule microarray, lysate, 635/667 nm, primary screen (AID 1149); settings: COS7 hTOR1A-WT lysate, 635 nm fluorescence, higher = more signal
Torsin-1A (Homo sapiens) [9] = biological target: Torsin-1A (Homo sapiens) (UniProt O14656); test: torsin A mutant lysate binding on microarrays – cell lysate, small-molecule microarray, COS7 lysate, 635/667 nm fluorescence, primary screen (AID 1150); settings: COS7 hTOR1A mutant lysate, 635 nm fluorescence, higher = more signal;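 also: score pools 667 nm emission and signal to noise measuring lysate protein binding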
[10] = tested on: Sonic hedgehog protein (Shh); test: Sonic hedgehog microarray binding compounds – biochemical, small-molecule microarray, 635/667 nm fluorescence, primary screen (AID 1151); settings: 635 nm fluorescence, higher = more signal;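 also: Shh protein binding to compounds spotted on small-molecule microarray slides; score combines spot fluorescence intensity with signal-to-noise across triplicate slides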
[11] = optical density shifts of acrAB sulA E. coli – strain DRC41, OD650, 48 h, E. coli filamentation inducer project, primary screen (AID 1152); settings: higher = more signal, called active from +8 up or from −8 down;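 also: E. coli MC1000 strain DRC41 lacking acrAB efflux pump and sulA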
[12] = probe aLefty1 binding on compound microarray – biochemical, small-molecule microarray, 635/667 nm fluorescence, primary screen (AID 1153); settings: higher = more signal;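 also: score merges spot fluorescence with signal-to-noise ratio from the scanned slide images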
[13] = plasmodial surface anion channel blockers, osmotic lysis – cell-based, P. falciparum Indochina, OD700, 1 h, primary screen (AID 1154); settings: P. falciparum Indochina infected RBC osmotic lysis, higher = more signal, called active from +8 up or from −8 down
[14] = plasmodial surface anion channel blockers, osmotic lysis – cell-based, P. falciparum Indochina, OD700, 2 h, primary screen (AID 1155);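 also: lysis reports solute entry through the parasite surface anion channel PSAC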; settings: P. falciparum Indochina infected erythrocytes, higher = more signal, called active from +8 up or from −8 down
[15] = changes in parasitized red cell lysis, either direction – P. falciparum Indochina, OD700, 3 h, PSAC antagonist project, primary screen (AID 1156); settings: P. falciparum-infected erythrocytes, osmotic lysis, higher = more signal, called active from +8 up or from −8 down
[16] = plasmodial surface anion channel blockers, osmotic lysis – cell-based, P. falciparum Indochina, OD700, 18 h, primary screen (AID 1157); settings: P. falciparum Indochina infected erythrocytes, osmotic lysis OD700, 18 h; higher = more signal, called active from +8 up or from −8 down
[17] = S6 kinase pathway phospho-S6 level changes – cell-based, A549, cytoblot, luminescence, serum-stimulated, primary screen (AID 1158); settings: 5 h, higher = more signal;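 also: serum-stimulated A549 lung adenocarcinoma cells; signal is phosphorylated S6 detected by cytoblot immunostaining with HRP secondary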
[18] = biological target: NADPH oxidase 2 (Homo sapiens) (UniProt P04839); test: compounds shifting NOX2 Amplex Red fluorescence – cell-based, HEK293-NOX2, PMA-stimulated, NOX inhibitor project, primary screen (AID 1159); settings: 45 min, higher = more signal, called active from +8 up or from −8 down; also: test concentration not given here
[19] = biological target: NADPH oxidase 4 (Homo sapiens) (UniProt Q9NPH5); test: compounds shifting NOX4 Amplex Red fluorescence – cell-based, HEK293-NOX4, tetracycline-induced, NOX inhibitor project, primary screen (AID 1160); settings: HEK293-NOX4, Amplex Red H2O2 fluorescence, 45 min; higher = more signal, called active from +8 up or from −8 down
[20] = biological target: NADPH oxidase 5 (Homo sapiens) (UniProt Q96PH1); test: compounds shifting NOX5 Amplex Red fluorescence – cell-based, HEK293-NOX5, NOX inhibitor project, primary screen (AID 1161); settings: HEK293-NOX5, ionomycin, 45 min, higher = more signal
NADPH oxidase 5 (Homo sapiens), sequence (Q96PH1 whole entry, looked up): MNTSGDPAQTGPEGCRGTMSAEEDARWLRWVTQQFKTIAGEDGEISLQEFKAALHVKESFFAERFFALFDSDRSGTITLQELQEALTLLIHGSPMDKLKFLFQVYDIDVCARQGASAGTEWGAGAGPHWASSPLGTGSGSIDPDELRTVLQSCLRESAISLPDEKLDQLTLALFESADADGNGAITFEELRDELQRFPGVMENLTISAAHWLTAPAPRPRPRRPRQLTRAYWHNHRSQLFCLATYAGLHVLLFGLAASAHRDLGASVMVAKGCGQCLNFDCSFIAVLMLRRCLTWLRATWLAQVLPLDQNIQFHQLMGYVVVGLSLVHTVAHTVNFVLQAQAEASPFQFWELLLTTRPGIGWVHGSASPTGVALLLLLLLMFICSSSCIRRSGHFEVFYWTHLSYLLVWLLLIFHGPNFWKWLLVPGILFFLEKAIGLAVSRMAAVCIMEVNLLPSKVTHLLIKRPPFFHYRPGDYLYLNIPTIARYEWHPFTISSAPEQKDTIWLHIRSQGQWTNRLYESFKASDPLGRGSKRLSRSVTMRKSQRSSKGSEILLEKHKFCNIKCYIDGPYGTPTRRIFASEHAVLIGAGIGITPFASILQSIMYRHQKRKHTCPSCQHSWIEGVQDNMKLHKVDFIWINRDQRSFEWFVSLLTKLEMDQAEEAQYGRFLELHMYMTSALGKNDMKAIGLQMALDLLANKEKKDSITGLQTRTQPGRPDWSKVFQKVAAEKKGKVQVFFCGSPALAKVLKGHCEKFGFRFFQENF

Torsin-1A (Homo sapiens), sequence (O14656 whole entry, looked up): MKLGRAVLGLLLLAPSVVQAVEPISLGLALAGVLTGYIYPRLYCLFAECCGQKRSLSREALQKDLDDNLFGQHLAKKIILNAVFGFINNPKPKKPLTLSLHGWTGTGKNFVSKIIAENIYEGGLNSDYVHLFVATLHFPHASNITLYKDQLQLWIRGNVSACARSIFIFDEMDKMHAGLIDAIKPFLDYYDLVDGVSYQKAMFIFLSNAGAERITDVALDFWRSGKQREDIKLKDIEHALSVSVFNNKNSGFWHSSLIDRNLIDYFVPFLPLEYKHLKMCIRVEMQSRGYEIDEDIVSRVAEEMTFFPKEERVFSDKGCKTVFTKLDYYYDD
Streptavidin (Streptomyces avidinii), sequence (P22629 whole entry, looked up): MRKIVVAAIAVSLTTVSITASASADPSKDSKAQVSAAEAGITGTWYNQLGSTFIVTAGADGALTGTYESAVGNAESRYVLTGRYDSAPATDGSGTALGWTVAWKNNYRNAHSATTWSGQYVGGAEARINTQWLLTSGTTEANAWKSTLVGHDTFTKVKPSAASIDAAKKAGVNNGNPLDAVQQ
NADPH oxidase 4 (Homo sapiens), sequence (Q9NPH5 whole entry, looked up): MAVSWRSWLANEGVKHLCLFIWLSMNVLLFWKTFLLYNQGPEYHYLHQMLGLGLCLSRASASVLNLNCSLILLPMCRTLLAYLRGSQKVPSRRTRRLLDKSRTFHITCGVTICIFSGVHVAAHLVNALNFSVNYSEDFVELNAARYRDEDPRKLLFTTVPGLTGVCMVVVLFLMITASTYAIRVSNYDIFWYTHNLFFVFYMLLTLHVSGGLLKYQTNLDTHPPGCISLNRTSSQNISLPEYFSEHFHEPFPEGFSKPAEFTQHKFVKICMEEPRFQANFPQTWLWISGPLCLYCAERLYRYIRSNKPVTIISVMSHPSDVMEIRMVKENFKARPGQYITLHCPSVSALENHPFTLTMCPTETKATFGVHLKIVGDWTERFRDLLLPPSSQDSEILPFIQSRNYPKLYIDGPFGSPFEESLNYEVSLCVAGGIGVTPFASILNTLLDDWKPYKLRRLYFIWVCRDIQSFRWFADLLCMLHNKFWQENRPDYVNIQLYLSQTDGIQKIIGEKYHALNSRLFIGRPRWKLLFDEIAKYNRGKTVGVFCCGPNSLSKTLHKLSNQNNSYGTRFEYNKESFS
NADPH oxidase 2 (Homo sapiens), sequence (P04839 whole entry, looked up): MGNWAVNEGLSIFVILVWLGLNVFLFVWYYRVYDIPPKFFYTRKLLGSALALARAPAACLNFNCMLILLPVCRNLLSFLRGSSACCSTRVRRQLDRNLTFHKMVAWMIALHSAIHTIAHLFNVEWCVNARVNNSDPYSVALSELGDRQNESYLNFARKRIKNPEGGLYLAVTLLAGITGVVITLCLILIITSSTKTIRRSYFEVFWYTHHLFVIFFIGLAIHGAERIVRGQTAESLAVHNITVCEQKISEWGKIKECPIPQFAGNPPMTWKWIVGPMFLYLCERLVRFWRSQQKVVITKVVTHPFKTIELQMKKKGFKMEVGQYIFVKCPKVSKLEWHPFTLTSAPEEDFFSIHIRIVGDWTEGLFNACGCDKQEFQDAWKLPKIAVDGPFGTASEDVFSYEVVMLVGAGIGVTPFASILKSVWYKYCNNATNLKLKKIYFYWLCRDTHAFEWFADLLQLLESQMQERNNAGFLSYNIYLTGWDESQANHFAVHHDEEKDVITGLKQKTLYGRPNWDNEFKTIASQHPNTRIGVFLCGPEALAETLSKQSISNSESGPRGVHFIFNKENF

Row | Structure (SMILES) | composite z-score [1] | z-score [2] | z-score [3] | z-score [4] | z-score [5] | composite z-score [6] | composite z-score [7] | composite z-score (Torsin-1A (Homo sapiens) [8]) | composite z-score (Torsin-1A (Homo sapiens) [9]) | composite z-score [10] | z-score [11] | composite z-score [12] | z-score [13] | z-score [14] | z-score [15] | z-score [16] | z-score [17] | z-score [18] | z-score [19] | z-score [20]
1 | C=CCN(C(=O)C(c1cccs1)N(CCOCCO)C(=O)/C=C\C(=O)O)C(C)(C)C (stereo not given) | -0.775 and -0.776 | -0.199 (inactive) and -0.0585 (inactive) | -1.2 (inactive) and -0.384 (inactive) | 1.42 (inactive) and 0.191 (inactive) | 0.005 (inactive) and -0.599 (inactive) | -1.89 and -1.22 | -0.251 and -0.176 | -1.26 and -0.984 | -1.79 and -2.02 | -1.27 and -0.703 | 1.56 (inactive) and 0.971 (inactive) | -0.371 and -0.355 | -1.2 (inactive) and -1.15 (inactive) | -0.172 (inactive) and -0.307 (inactive) | 0.0342 (inactive) and -0.837 (inactive) | 0.011 (inactive) and -0.113 (inactive) | 0.234 and 0.15 | -0.302 (inactive) and -0.0837 (inactive) | -0.904 (inactive) and -0.857 (inactive) | 0.0514 and 0.0449
2 | COC(=O)[C@@]1(Cc2ccc(OC)cc2)[C@H]2c3cc(C(=O)N(C)C)n(Cc4ccc(O)c(OC)c4)c3C[C@H]2CN1C(=O)c1ccccc1 | 0.0905 and 0.294 | -1.03 (inactive) and -2.86 (inactive) | 0.209 (inactive) and 0.769 (inactive) | 0.583 (inactive) and 0.197 (inactive) | 0.217 (inactive) and -0.742 (inactive) | 1.09 and 0.758 | 0.293 and 0.714 | 0.934 and 0.0765 | 0.692 and 0.318 | 1.02 and -0.291 | -0.583 (inactive) and -1.09 (inactive) | 0.0913 and 0.661 | 7.35 (inactive) and 6.71 (inactive) | 0.45 (inactive) and 1.11 (inactive) | 2.07 (inactive) and 1.63 (inactive) | 0.642 (inactive) and 1.38 (inactive) | 0.217 and 0.749 | -1.99 (inactive) and 0.285 (inactive) | -6.68 (inactive) and 1.16 (inactive) | -5.69 and -0.509
3 | COC(=O)C1=C(C)N(Cc2ccccc2)[C@]23O[C@](C(=O)OC)(C(=O)N2[C@@H]1c1ccccc1)[C@@H](C(=O)OC)[C@H]3C(=O)OC | -0.13 and 0.206 | 0.36 (inactive) and 0.333 (inactive) | -0.754 (inactive) and 0.0472 (inactive) | 0.745 (inactive) and -0.487 (inactive) | -0.998 (inactive) and -0.909 (inactive) | -0.895 and -0.188 | -0.188 and -0.218 | -0.0921 and 0.481 | -0.107 and 0.299 | -0.652 and 0.611 | 0.514 (inactive) and 0.184 (inactive) | -0.282 and -0.0011 | 0.295 (inactive) and 0.114 (inactive) | 0.185 (inactive) and 0.319 (inactive) | 0.285 (inactive) and -0.414 (inactive) | -0.022 (inactive) and 0.17 (inactive) | -0.046 and 0.635 | 1.8 (inactive) and -0.506 (inactive) | -1.42 (inactive) and -0.0445 (inactive) | 0.371 and 0.422
4 | Cc1cc2c(nc1C)CCCN2CC(C)ON=C[C@@H](C)[C@H](OCc1ccccc1)C(C)C (stereo not given in full) | -0.0264 | 0.615 (inactive) | 0.461 (inactive) | 0.248 (inactive) | 0.317 (inactive) | -0.254 | -0.016 | -0.209 | 0.22 | 0.513 | -0.434 (inactive) | -0.0984 | 0.376 (inactive) | -0.0677 (inactive) | -0.108 (inactive) | 0.294 (inactive) | -0.775 | 0.231 (inactive) | -0.217 (inactive) | 0.00713
5 | C=CCN(CCCC)C(=O)C1N(CCOCCO)C(=O)C2C(C(=O)O)C3C=CC21O3 (stereo not given) | -0.978 and -0.38 | 0.757 (inactive) and -0.117 (inactive) | 1.42 (inactive) and 1.2 (inactive) | -0.899 (inactive) and -0.497 (inactive) | -0.327 (inactive) and -0.267 (inactive) | -1.6 and -1.56 | -0.128 and -0.353 | -3.18 and -0.099 | -2.51 and 2.04 | -1.52 and -1.51 | 0.151 (inactive) and -0.207 (inactive) | -0.191 and -0.454 | 0.461 (inactive) and -0.326 (inactive) | 0.703 (inactive) and 0.124 (inactive) | -0.668 (inactive) and -0.506 (inactive) | 0.0875 (inactive) and 0.111 (inactive) | -0.0621 and 0.53 | 0.502 (inactive) and 0.676 (inactive) | -1.77 (inactive) and -2.02 (inactive) | -0.512 and 0.152
